# Screening results from PubChem BioAssay.
# HT1080 IDH1KD tx = qHTS for induction of synthetic lethality in tumor cells producing 2HG: qHTS for the HT-1080-IDH1KD cell line. HT-1080 IDH1 knockdown viability, ATP luminescence, 48 h. Potency, µM (series often up to 46.1 µM), for the others: top-dose activity, negative = toxicity, hits mostly cytotoxic. 360,000 tested, 2% active. AID 686971, 2013;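 also: potency is read from the fitted curve at half-maximal effect; 0% = DMSO wells and -100% = cell-free medium wells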
#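 Assay cells: HT-1080 with IDH1 knockdown, 750 per well, RPMI/5% FBS. Exposure: 48 h at 37 °C following 2 h pre-incubation. Read: CellTiter-Glo luminescence; fitted concentration-response, curve class assigned.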
# IL-1B inflam inh = qHTS for Inhibitors of Inflammasome Signaling: IL-1-beta AlphaLISA Primary Screen | AID 743279, 2014 | 360,000 tested, 4.7% active | THP-1 LPS/ATP IL-1B secretion, AlphaLISA, 16 h; hits give low values | activity change, % at 57.5 µM; in the data active = activity change below about -50%; inconclusive = mostly about -30% to -49%
#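 Secreted IL-1B measured by AlphaLISA bead assay after 16 h compound exposure of THP-1 cells; compounds (final up to 57.5 uM) added 1 h before LPS (250 ng/mL) and ATP (1.25 mM) stimulation; lower signal means less secretion.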
# HT1080NT lethal = qHTS for induction of synthetic lethality in tumor cells producing 2HG: qHTS for the HT-1080-NT fibrosarcoma cell line | 360,000 tested, 1.6% active | HT-1080-NT fibrosarcoma viability, CellTiter-Glo ATP luminescence, 48 h | Potency, µM (highest dose often 46.1 µM), for inactives: top-dose activity, negative = less viability, hits mostly cytotoxic | AID 686970, 2013;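 also: NT is the 2HG producing partner of a matched IDH1 knockdown line; potency is read from the fitted curve at half-maximal effect; 0% = DMSO-treated cells and -100% = media-only wells without cells; nearly all actives have a fitted effect of over 55% in size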
#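 HT-1080-NT; 750 cells/well; 5% FBS RPMI; 48 h compound, 37 degrees C; CellTiter-Glo luminescence; curve fitting and curve-class assignment.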
# TDP1 cell noCPT = qHTS for Inhibitors of human tyrosyl-DNA phosphodiesterase 1 (TDP1): qHTS in cells in absence of CPT. Potency, µM (doses to about 46.2 µM), for the others: top-dose activity change, negative = growth inhibition, actives largely listed as inhibitors. 420,000 tested, 15% active. DT40 Tdp1-/- hTDP1 cells, no CPT, ATP luminescence, 48 h; also: potency is read from the fitted curve at half-maximal effect; nearly all actives have a fitted effect of over 55% in size
#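 Readout: luminescence from CellTiter-Glo after 30 min in the dark at RT. Cells: DT40 Tdp1-/- with stable hTDP1, 400/well. Exposure: compounds alone, ≥48 hr, 37 °C.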
# TDP1 cell CPT = qHTS for Inhibitors of human tyrosyl-DNA phosphodiesterase 1 (TDP1): qHTS in cells in presence of CPT | chicken DT40 Tdp1-/-;hTDP1 cells + 20 nM CPT, ATP luminescence, 48 h | Potency, µM (doses to about 46.2 µM), inactives show top-dose activity change, negative = growth inhibition, hits mostly inhibitors | 420,000 tested, 12% active; also: potency is read from the fitted curve at half-maximal effect; nearly all actives have a fitted effect of over 55% in size
#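 Chicken DT40 Tdp1-/- cells complemented with human TDP1, 400 cells/well, exposed to compounds plus 20 nM camptothecin for at least 48 h at 37 C; viability read as ATP content by CellTiter-Glo luminescence.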
# * marks the source's active call; other numbers are inactive results; ? = inconclusive; · = no result given; [ ] = dose if it differs, or a comment. This is a sample that favours compounds with a hit; in the whole collection about 19% have one here. Unless noted, calls follow the shape of the dose curve; as a rule, active = well fitted curve in the direction sought with a large enough effect; inconclusive = small, poorly fitted or top-dose-only effect, or another doubt; inactive = no such curve, though single readings can be large; an effect the other way counts as inactive or inconclusive. Unless noted, % is scaled to controls: 0 for no effect and ±100 for the full control effect.
SMILES,HT1080 IDH1KD tx,IL-1B inflam inh,HT1080NT lethal,TDP1 cell noCPT,TDP1 cell CPT
O=C(c1cccs1)c1ccccc1Cc1cccs1,8.6%,-7.3,3.6%,3.3%,?
O=C(NCCC1=CCCCC1)C(=O)c1c[nH]c2ccccc12,-9.6%,-16.0,-9.6%,?,-28.8%
COc1ccc(/C=N/NC(=O)c2ccc[nH]2)cc1,-0.3%,-0.2,-6.5%,?,-14.2%
COc1ccccc1-n1cnc2c(c1=O)c1nc3ccccc3nc1n2CCc1ccccc1,17.6%,-23.1,19.4%,16.4µM*,20.6µM*
COc1ccc(Nc2nc(-c3cccs3)cs2)cc1,11.2%,4.4,8.2%,23.1µM*,20.6µM*
O=C(Nc1cccnc1)c1ccc([N+](=O)[O-])o1,?,-91.7*,?,14.6µM*,9.2µM*
COc1ccc2c(=O)c(-c3ccccc3C)c(C)oc2c1,-6.3%,-22.6,-4.2%,13µM*,?
Cc1cc(SCC(=O)Nc2ccc(O)cc2)n2ncc(-c3ccccc3)c2n1,-18.4%,-51.1*,-2.5%,-2.4%,-30.0%
CC1CCN(C(=S)SCc2nc(N)nc(Nc3ccccc3)n2)CC1,-1.7%,-9.4,-6.8%,-12.4%,-12.4%
COc1ccc(C(=O)Nc2nnc(S(=O)(=O)N(CC(C)C)c3ccccc3)s2)cc1,·,·,·,-13.9%,-13.4%
CCOc1ccc2oc(-c3ccccc3)c(C(N)=O)c2c1,-2.0%,-4.1,19.6%,-16.1%,0.2%
c1ccc(-c2ccc(C3=Nn4c(Cn5nnc6ccccc65)nnc4SC3)cc2)cc1,-8.9%,-57.2*,-11.4%,?,23.1µM*
CC(C)CCn1c(O)c(N=NC(=O)Cn2ccc(C(F)(F)F)n2)c2ccccc21,-4.1%,6.1,-0.8%,23.1µM*,20.6µM*
C/C(CC(=O)Nc1ccc(Cl)c(Cl)c1)=N\NC(=O)C(=O)N1CCCCC1,-9.0%,-0.1,-8.8%,-13.2%,-22.3%
CCOc1ccc(Nc2c(S(=O)(=O)c3ccc(C)cc3)cnc3cc(OC)c(OC)cc23)cc1,·,·,·,11.6µM*,?
CCCCc1c(C)c2ccc(OC)c(/C(C)=N\O)c2oc1=O,6.8%,?,8.4%,18.4µM*,?
COc1cc2c(C(=O)N3CCN(c4cccc(C)c4)C(C)C3)cn(CC(C)C)c(=O)c2cc1OC (centres undefined),·,·,·,?,14.6µM*
Cc1ccc2c(c1)c1n[nH]c(=S)nc1n2CCc1ccccc1,3.1%,17.4,-0.1%,25.9µM*,16.4µM*
Cc1cc(C)c(OCC(=O)N/N=C/c2ccc3c(c2)OCO3)c(C)c1,13µM*,7.3,18.4µM*,5.8µM*,2.91µM*
COc1ccc(C(OCC(O)CNC(C)c2ccccc2)c2ccc(OC)cc2)cc1 (centres undefined),20.6µM*,-97.9*,?,23.1µM*,?
CCOc1ccccc1NC(=O)COC(=O)C1COc2ccccc2O1 (centres undefined),0.1%,34.5,1.7%,-17.2%,-0.6%
Cc1ccc(-n2ncc(C(=O)NCC3CCN(C4CCCC4)C3)c2C2CCN(C(=O)OC(C)(C)C)CC2)cc1C (centres undefined),?,?,?,-22.5%,?
COc1ccc(C(CNC(=O)c2cccc(S(=O)(=O)N(C)c3ccccc3)c2)N2CCCC2)cc1 (centres undefined),-1.9%,-29.3,-2.7%,4.11µM*,?
Cn1c(/C(C#N)=C(\O)c2cccc(F)c2)nc2ccccc21,?,1.9,?,?,-1.1%
Cc1ccnc2nc(C(=O)OCC(=O)NCCc3ccccc3)nn12,-8.7%,6.6,1.9%,12.5%,13.6%
SMILES,HT1080 IDH1KD tx,IL-1B inflam inh,HT1080NT lethal,TDP1 cell noCPT,TDP1 cell CPT
Cc1c(NS(=O)(=O)c2ccc3c(c2)CCN3C(=O)C2CC2)c(=O)n(-c2ccccc2)n1C,0.8%,17.0,4.5%,-7.4%,2.4%
Cc1ccc(S(=O)(=O)NCC(=O)Nc2ccc(C(F)(F)F)cc2)cc1,0.8%,8.0,5.8%,?,?
N[C@@H](C(=O)O)c1ccc(C(=O)O)c(O)c1,·,·,·,-14.9%,?
Cc1cc2nc(-c3cccc(NC(=O)COc4ccc(Cl)c(C)c4)c3)oc2cc1C,·,·,·,-15.6%,-27.5%
C[C@H](CO)N1C[C@H](C)[C@@H](CN(C)S(C)(=O)=O)Oc2c(NC(=O)Nc3ccc(C(F)(F)F)cc3)cccc2C1=O,-6.0%,-2.2,-23.3%,?,23.1µM*
Cc1nn(CC(=O)N2CCN(c3cccc(C(F)(F)F)c3)CC2)c(=O)c2cccn12,-5.6%,-5.4,-10.4%,23.1µM*,14.6µM*
COc1ccc2c(c1)OC(O)(C(F)(F)F)CC2=O (centres undefined),9.9%,5.3,-0.5%,-6.1%,-27.8%
COc1ccccc1C(=O)NCC(=O)N1CCN(C/C=C/c2ccccc2)CC1,8.2%,-6.7,-2.8%,?,?
Oc1nc(Nc2ccc(F)cc2)sc1/C=C1\C=Nc2ccccc21,?,-78.1*,-23.1%,-29.6%,?
COc1ccc(CN2CCC2(C)C(=O)Nc2cccc(NS(C)(=O)=O)c2)c2ccccc12 (centres undefined),?,-3.9,?,?,?
COc1cccc2c1OC1(C)CC2NC(=O)N1c1cccc(C(=O)Nc2ccc3c(c2)OCCO3)c1 (centres undefined),19.1%,10.4,2.6%,18.4µM*,?
O=C(CCl)Nc1ccc2c(c1)OCO2,18.4µM*,-97.4*,9.2µM*,?,13µM*
CN(c1ccccc1)S(=O)(=O)c1cccc(NC(=O)C2CCCO2)c1 (centres undefined),-0.4%,-10.8,-1.3%,-24.8%,-19.2%
COc1ccc(CNC(=O)C2CCCN2c2nc(C)c3ccccc3n2)cc1 (centres undefined),·,·,·,-20.5%,-0.2%[9.04 µM]
COc1ccccc1CNS(=O)(=O)c1c(C(=O)N2CCCCC2)c(C)n(C)c1C,-3.1%,-10.7,-0.2%,12.6%,-22.4%
O=C(O)CSc1nc2ccccc2c(=O)[nH]1,-0.8%,-5.0,-29.8%,0.1%,-1.1%
CC(O)CN(CC(C)O)c1ccc2c(c1)Cc1cc([N+](=O)[O-])ccc1-2 (centres undefined),?,?,-21.4%,14.6µM*,18.4µM*
